We go through 38 molecules from PubChem BioAssay (EPA / NIEHS).

Structures are written as SMILES. Results filed as inconclusive are left out. Activity calls are given as the source filed them. How the source made its calls: active means hit-call score of the fitted dose curve at least 0.9, where 1 is the maximum; inconclusive means response in the unintended direction; inactive means score below 0.9.

Read-out in the assay: ABC Transporter (ABCB1), ABCB1 (gene 5243)
Description: CLD_ABCB1_48hr: CellzDirect (CLD) Gene Expression Assay for ABC Transporter (ABCB1) at 48 hours (AID 2283695).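 On AC50: potency for induction meaning increase of mRNA over DMSO vehicle.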 The procedure:
CLD_48hr is a cell-based, multiplexed-readout assay that uses hepatocyte, a human liver primary cell, with measurements taken at 48 hours after chemical dosing in a 96-well plate.CLD_ABCB1_48hr is one of 16 assay component(s) measured or calculated from the CLD_48hr assay. It is designed to make measurements of mRNA induction, a form of inducible reporter, as detected with chemiluminescence signals by Quantitative Nuclease Protection Assay (qNPA) technology.Data from the assay component CLD_ABCB1_48hr was analyzed at the endpoint, CLD_ABCB1_48hr, in the positive analysis fitting direction relative to DMSO as the negative control and baseline of activity. Using a type of inducible reporter, gain-of-signal activity can be used to understand changes in the reporter gene as they relate to the gene ABCB1. Furthermore, this assay endpoint can be referred to as a primary readout. To generalize the intended target to other relatable targets, this assay endpoint is annotated to the transporter intended target family, where subfamily is ABC transporter.
Human hepatocyte cultures were treated daily for two consecutive days with fresh dosing solutions containing appropriate concentrations of the 320 ToxCast chemicals (chemical identities were blinded to CellzDirect and other ToxCast collaborators), vehicle control (0.2% DMSO), and positive control inducers as summarized in Table 1. Due to the large number of treatment groups and chemicals examined, the ToxCast chemicals were divided into two groups (spanning two independent cultures of hepatocytes from separate donor preparations (Hu778: ToxCast plates 1 and 2; Hu776: ToxCast plates 3 and 4). Each preparation of human hepatocyte cultures was treated with respective vehicle control, medium only control, set of six positive controls/reference chemicals for the five hepatic receptor pathways, and a subset of eight of the ToxCast chemicals (indoxacarb, pyrithiobac-sodium, norflurazon, cyhalofop-butyl, methomyl, thiram, acetochlor, and propiconazole). These replicate data, coupled with internal replicates designed within the blinded ToxCast chemical library, provided additional data to evaluate interindividual differences between hepatocyte preparations and their potential impact on chemical profiles.Cell morphology and integrity were evaluated using phase-contrast microscopy as an indicator of hepatocyte cell health (Tyson & Green, 1987). Cultures for each treatment group (i.e., media, vehicle [0.2% DMSO], positive control inducers [multiple concentrations], and the ToxCast chemicals [multiple concentrations]) were observed and cell morphology was assessed relative to vehicle control cultures at each harvest time point (0, 6, 24, or 48 h). […] Images were evaluated at the conclusion of the study to assess changes in cell integrity and account for the effects of chemical exposure on uncharacteristic changes in concentration-dependent gene expression profiles. The results from these determinations of apparent cytotoxicity were annotated (yes/no) alongside the corresponding qNPA data for reference.At the conclusion of each treatment period, hepatocyte cultures (96-well) were washed with 1 volume of HBSS, lysed by addition of 25 ul ArrayPlate lysis buffer (HTG, Tucson, AZ), and 70 ul/well of Denaturation Oil, denatured by incubation at 95C for 10 min, and frozen at approximately -70C until analysis by nuclease protection assay (qNPA) (Roberts et al., 2007). For qNPA analysis, cell lysates were thawed at 50C for approximately 30 min, qNPA probes were added, and samples were incubated at 95C for 10 min to begin the detection process by denaturing the target RNA, dissociating the duplexes and secondary structure hybridization. At the conclusion of the hybridization period, S1 nuclease reagent was added to each sample to digest all nonprotected nucleotides at 50C for 60-90 min. […]
For the molecule `C#CCN1C(=O)COc2cc(F)c(N3C(=O)C4=C(CCCC4)C3=O)cc21`, the molecule was called inactive. With `ClC1C(Cl)C(Cl)C(Cl)C(Cl)C1Cl` (stereo not drawn), the molecule was called inactive.

On to `CCc1ccc(C(=O)NN(C(=O)c2cc(C)cc(C)c2)C(C)(C)C)cc1`, for which the molecule was called inactive.

Consider `CCC(C)Nc1c([N+](=O)[O-])cc(C(C)(C)C)cc1[N+](=O)[O-]` (stereo not drawn), for which the molecule was called inactive. As for `O=C1c2ccccc2C(=O)N1SC(Cl)(Cl)Cl`, the result was inactive. As for `CCC(C)(NC(=O)c1cc(Cl)c(C)c(Cl)c1)C(=O)CCl` (stereo not drawn), the molecule was classed as inactive. As for `O=[N+]([O-])/N=C1\NCCN1Cc1ccc(Cl)nc1`, the outcome was inactive. As a reminder, the AC50 is the midpoint of the concentration-response curve, whichever way the signal moves. Take `C[C@H]1[C@H](c2ccc(Cl)cc2)SC(=O)N1C(=O)NC1CCCCC1`: the AC50 was 35.5 µM (active).

For the molecule `CCC(C)(C)C(=O)OC1=C(c2ccc(Cl)cc2Cl)C(=O)OC12CCCCC2`, the molecule was classed as inactive.

Take `CCOCN(C(=O)CCl)c1c(C)cccc1CC`: the outcome was inactive. For the molecule `CC(C)(C)C(O)/C(=C\c1ccc(Cl)cc1Cl)n1cncn1` (stereo not drawn), the half-maximal activity concentration (AC50) was 31.3 µM (active). Consider `CCOC1Oc2ccc(OS(C)(=O)=O)cc2C1(C)C` (stereo not drawn), for which the outcome was inactive. On to `O=S1OCC2C(CO1)C1(Cl)C(Cl)=C(Cl)C2(Cl)C1(Cl)Cl` (stereo not drawn), for which the AC50 was 29.4 µM (active). Consider `N#CN`, for which the result was inactive. The same measure, in the same setting: for `O=S(=O)(O)C(F)(F)C(F)(F)C(F)(F)C(F)(F)C(F)(F)C(F)(F)C(F)(F)C(F)(F)F` the value was “inactive”. `CC[C@H](C)[C@H]1O[C@]2(C=C[C@@H]1C)C[C@@H]1C[C@@H](C/C=C(\C)[C@@H](O[C@H]3C[C@H](OC)[C@@H](O[C@H]4C[C@H](OC)[C@@H](O)[C@H](C)O4)[C@H](C)O3)[C@@H](C)/C=C/C=C3\CO[C@@H]4[C@H](O)C(C)=C[C@@H](C(=O)O1)[C@]34O)O2` (tested in a mixture with another compound): the AC50 is 1.01 µM (active).

For the molecule `CCN(CC)C(=O)SCc1ccc(Cl)cc1`, the molecule was called inactive. Take `CC1(c2ccc(Oc3ccccc3)cc2)OC(=O)N(Nc2ccccc2)C1=O` (stereo not drawn): the result was inactive. In the case of `CC(C)(C)C(O)C(Oc1ccc(Cl)cc1)n1cncn1` (stereo not drawn), the molecule was classed as inactive. For the molecule `CCS(=O)(=O)c1cccnc1S(=O)(=O)NC(=O)Nc1nc(OC)cc(OC)n1`, the molecule was called inactive. Consider `COC(=O)c1ccccc1S(=O)(=O)NC(=O)Nc1nc(C)nc(OC)n1`, for which the molecule was classed as inactive. In the case of `COP(=S)(OC)Oc1ccc([N+](=O)[O-])cc1`, the result was inactive. Consider `CCOc1nc(NC)nc(NC(=O)NS(=O)(=O)c2ccccc2C(=O)OC)n1`, for which the call was inactive. Consider `CCCN(CCC)c1c([N+](=O)[O-])cc(C(F)(F)F)cc1[N+](=O)[O-]`, for which the outcome was inactive. Regarding `O=C(O)C(F)(F)C(F)(F)C(F)(F)C(F)(F)C(F)(F)C(F)(F)C(F)(F)F`, the outcome was inactive. On to `O=C(O)COc1ccc(Cl)cc1Cl`, for which the result was inactive. `Cc1[nH]c(=O)n(C(C)(C)C)c(=O)c1Cl`: the result was inactive. The same measure, in the same setting: the result for `Oc1cc(Cl)ccc1Oc1ccc(Cl)cc1Cl` reads “inactive”; that for `Cc1cc(C)nc(NC(=O)NS(=O)(=O)c2ccccc2C(=O)OC2COC2)n1`, “inactive”. Regarding `CCCN(CCOc1c(Cl)cc(Cl)cc1Cl)C(=O)n1ccnc1`, the AC50 is 20 µM (active). `COP(=O)(OC)OC=C(Cl)Cl`: the molecule was classed as inactive. Consider `CNC(=O)CSP(=S)(OC)OC`, for which the molecule was classed as inactive. On the same count and under the same terms, for `COc1cc(OC)nc(NC(=O)NS(=O)(=O)c2cc(NC=O)ccc2C(=O)N(C)C)n1` the value was “inactive”; for `CNC(=O)Oc1ccccc1OC(C)C`, “inactive”; for `CC(C)N(C(=O)COc1nnc(C(F)(F)F)s1)c1ccc(F)cc1`, “inactive”.

`CNC(=O)/C=C(\C)OP(=O)(OC)OC`: the result was inactive. As to `O=C(O)CCCOc1ccc(Cl)cc1Cl`, the result was inactive. `CNC(=O)Oc1cccc(N=CN(C)C)c1`: the molecule was called inactive.
